Screens deposited in PubChem BioAssay by Broad Institute.
MITF TRPM1 HTS: activators of MITF-driven TRPM1 promoter reporter, primary screen, cell-based, SK-MEL-5, luciferase, single point; activation, % at 12.5 µM; 300,000 tested, 0.75% active; SK-MEL-5 TRPM1-promoter luciferase, 24 h; % of positive control, neutral wells = 0;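 active = mean activation of at least 80% with every replicate also reaching 80%; inconclusive = mean reaches 80% but some replicate falls short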;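 also: 0% = neutral control wells and 100% = parthenolide positive control wells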
EBV LMP1 NFkB: EBV LMP1-driven NF-kappaB luciferase reporter inhibitors, primary screen, cell-based, luminescence, single point | LMP1-induced NF-kappaB luciferase reporter cells | inhibition, % at 12.5 µM | 350,000 tested, 0.69% active | AID 504558, 2011; in the data active = inhibition above about 41%; inconclusive = no clear call, values can overlap the other calls;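 also: 0% = neutral control wells and 100% = reference inhibitor control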
esBAF inh: Bmi1 luciferase reporter increase in mESCs, primary screen, esBAF inhibitor project, mouse ES cells, Bmi1 luciferase knock-in, single point. reporter increase, % at 12.5 µM. 350,000 tested, 2% active. 24 h; 100% = twice the neutral-well signal; in the data active = activation above about 40%; inconclusive = no clear call, values can overlap the other calls;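 also: 0% = median of the plate's neutral control wells and 100% = double that signal; a rise in the Bmi1 reporter signal indicates esBAF inhibition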
C2C12 statin: suppressors of statin myotoxicity in C2C12 myotubes, primary screen, cell-based, single point, plate reader; rescue of ATP level, % at 7.49 µM; 330,000 tested, 0.78% active; C2C12 myotubes + simvastatin, ATP luminescence, 48 h; scaled: DMSO 0, geranylgeraniol control 100;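 active = mean ATP rescue above about 67%, or every replicate alone reaching that limit, limit read from the data, passing the limit was not always enough; inconclusive = no clear call, values can overlap the other calls; inactive = mean under the limit and some replicate under it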;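 also: myotubes were challenged with 10 µM simvastatin during compound exposure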
Wnt bcat act: Wnt/beta-catenin pathway activators, primary screen, cell-based, plate reader, single point. Wnt/beta-catenin reporter cell assay, activator. activation, % at 9.35 µM. 300,000 tested, 1.2% active; in the data active = activation above about 30%, passing the limit was not always enough; inconclusive = no clear call, values can overlap the other calls;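 also: 0% = neutral control wells and 100% = positive control wells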
TRPM1 prom inh: inhibitors of MITF-dependent TRPM1 promoter reporter, primary screen, cell-based, SK-MEL-5, single point, luciferase; AID 488899, 2010; 330,000 tested, 0.83% active; inhibition, % at 12.5 µM; SK-MEL-5 TRPM1 promoter luciferase, 24 h;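 active = mean inhibition across replicates of 60% or more, whatever share of single replicates reaches that level; inconclusive = some that reach 60%, reason not given; inactive = mean inhibition across replicates below 60%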
The depositor's hits bear a star; ? = inconclusive; . = no result given. The list is not random: actives were taken first. Their share in the collection is about 4%.

SMILES | MITF TRPM1 HTS | EBV LMP1 NFkB | esBAF inh | C2C12 statin | Wnt bcat act | TRPM1 prom inh
CCOc1ccccc1NC(=O)Nc1ccc2c(c1)CCC2 | 28 | -14 | 48* | -10 | 15 | -24
Cc1ccsc1-c1nc(-c2ccccc2)c(-c2ccccc2)[nH]1 | . | 6 | -3 | -13 | 53* | -9
O=C(c1ccc(S(=O)(=O)N2CCCCC2)cc1)N1CCN(c2ccccc2F)CC1 | 3 | -4 | . | . | -11 | 1
CC1(C)CC(=O)C=C(c2ccc(-c3ccccc3)cc2)C1=O | . | -7 | 78* | -8 | -2 | .
O=C(Nc1ccccc1N1CCOCC1)c1cc2ccccc2o1 | 9 | -15 | 17 | -17 | 7 | -6
COc1cc(/C=N/NC(=O)Cc2ccccc2)cc([N+](=O)[O-])c1O | . | 0 | -5 | 64 | -1 | -4
Cc1c(C)n(CC(O)CN2CCN(C)CC2)c2ccccc12 (stereo not given) | -2 | 60* | -3 | -4 | -3 | 3
Cc1ccc(S(=O)(=O)Nc2nc3ccccc3nc2NCc2ccco2)cc1 | -5 | -20 | 92* | -4 | . | 6
CCOC(=O)c1ccc(Nc2ncnc3c2cnn3C)cc1 | 31 | -23 | 24 | 8 | 4 | -31
Cc1ccc(C(=O)N(c2ccccn2)C(C)c2ccco2)cc1 (stereo not given) | 22 | -12 | 35 | 0 | 5 | -18
CCc1ccc(C(=O)COC(=O)c2cccnc2Cl)cc1 | 23 | -8 | 0 | -2 | 44* | -27
COC(=O)c1c(NC(=O)c2cccs2)sc2c1CCC(C)C2 (stereo not given) | 31 | -37 | 50* | -25 | -2 | -27
O=C(c1cccs1)N1CCN(C2CCN(Cc3ccccc3)CC2)CC1 | -7 | 2 | -1 | 101* | -1 | 7
Cc1cc(C(=O)Cn2nc(C(=O)O)c3ccccc3c2=O)c(C)n1-c1cccc(C(F)(F)F)c1 | 7 | 4 | 4 | -5 | -1 | -7
c1csc(-c2nc(-c3ccc(-c4ccon4)s3)no2)c1 | 38 | -33 | . | . | 42* | -46
COCCNC(=O)c1ccc(-c2cn[nH]c2)c2ccoc12 | . | . | -7 | 1 | 0 | .
COc1ccc(-c2nnc(SCc3csc(N)n3)n2C)cc1 | 7 | -2 | 6 | 13 | . | -6
CCCCNC(=O)CNC(=S)N(Cc1ccccc1F)C1CCCCC1 | -2 | 2 | -5 | -1 | -2 | 4
CCN(CC)CCNC(=O)c1ccc(NC(=O)c2cccc(S(=O)(=O)N(C)C3CCCCC3)c2)cc1 | -73 | -5 | -16 | -19 | 2 | 73*
O=C(NC1CCCCC1)c1ccc(OC2CCN(Cc3ccccn3)CC2)cc1 | 3 | -2 | 7 | -7 | . | -1
CCc1ccc(NC(=O)CCc2nnc3ccc(N4CCC5(CC4)OCCO5)nn23)cc1 | -5 | 5 | -5 | 0 | -1 | 5
COc1cc(C)ccc1OCC(=O)Nc1ccc2c(c1)OCO2 | 75 | -13 | 17 | 7 | 48* | -70
Fc1ccccc1CSc1ncnc2c1ncn2C1CCCO1 (stereo not given) | 59 | -15 | 69* | 0 | 0 | -63
O=C(Nc1cc2nn(-c3ccccc3)nc2cc1Cl)c1ccco1 | 25 | -98 | ? | 13 | 5 | -28
C=CCOc1ccc(/C=C2\SC(=S)N(N3CCOCC3)C2=O)cc1 | . | -3 | . | . | 42* | -2
SMILES | MITF TRPM1 HTS | EBV LMP1 NFkB | esBAF inh | C2C12 statin | Wnt bcat act | TRPM1 prom inh
Cc1ccc(C(=O)Nc2cccnc2Cl)cc1Cl | 38 | -2 | 54* | -3 | 14 | -43
COc1cccc(-c2nc3n(n2)C(c2cccs2)C(C(=O)Nc2cccnc2)=C(C)N3)c1 (stereo not given) | -10 | 50* | -13 | 26 | -4 | 11
CCOC(=O)CSc1nc(N)c(C#N)cc1C#N | 40 | 2 | . | . | 11 | -37
CC1CCCN(S(=O)(=O)c2cc3c4c(c2)C(C)C(=O)N4CCC3)C1 (stereo not given) | 7 | 69* | 1 | 0 | -1 | -6
NC(=O)c1ccccc1N/C=C/C(=O)c1ccco1 | 46 | 1 | 34 | 2 | -3 | -44
C=CCn1c(C)c(C(C)=O)c(N2CCN(C(c3ccccc3)c3ccccc3)CC2)nc1=S | -4 | 55* | . | . | -2 | 2
COc1ccc2cc(C#N)c(SCC(=O)Nc3nonc3C)nc2c1 | 20 | -14 | 40 | -10 | 23 | -26
COc1ccc(NC(=O)CN(C)C(=O)CCc2ccccc2)cc1 | -3 | 2 | -6 | -2 | 0 | -1
Cc1ccc(-n2ncc3c(NCc4ccco4)ncnc32)cc1C | 30 | -5 | . | . | 8 | -35
O=C(CC1NCCNC1=O)OCc1ccccc1 (stereo not given) | 0 | -3 | 13 | 96* | 0 | -2
CCOc1ccccc1CN1CCN(Cc2ccc3cc(F)ccc3n2)CC1CCO (stereo not given) | -25 | -2 | 1 | 13 | -1 | 20
O=C(Nc1cccnc1)OCc1ccccc1 | . | -20 | 31 | 16 | 0 | -8
Cc1nnc(Sc2cc(NCCCO)c([N+](=O)[O-])c3nonc23)s1 | -73 | -1 | . | . | -6 | 75*
O=C1/C(=C/c2cccc([N+](=O)[O-])c2)CCc2ccccc21 | 6 | -5 | -12 | -7 | . | -6
COc1cccc(NC(=O)/C=C/c2ccco2)c1 | 73 | -31 | . | . | 68* | -77
COc1ccc(C=NNc2ccc([N+](=O)[O-])cn2)cc1 | 74 | -31 | 52* | -8 | 16 | -57
CNC(=O)c1ccccc1C1(O)c2ccccc2CCc2ccccc21 | . | . | . | . | 1 | .
Cc1ccc(C(=O)NCCC(=O)NCc2cc(=O)n(C)c(=O)n2C)cc1 | 4 | -6 | -8 | -12 | 1 | -6
Cn1nnc2cc(NC(=O)Nc3ccccc3F)ccc21 | . | -6 | 22 | -1 | 50* | .
CCCCc1c(O)c2cccc3c2n(c1=O)CCC3 | . | . | . | . | 0 | .
COC(=O)Nc1c(-c2ccccc2)nc2ccc(Cl)cn12 | . | -7 | 0 | -2 | 0 | -13
S=C(NCC1CCCCC1)Nc1ccc(Oc2ccccc2)cc1 | -4 | 48* | 3 | 33 | -4 | 8
Clc1ccsc1-c1csc(-c2cccnc2)n1 | 11 | -24 | 70* | -23 | . | -8
Cc1ccc(SCC(=O)NC(=O)NCCC(C)C)c(C)c1 | 7 | -15 | . | . | 41* | -7
COc1cc(C(=O)Nc2nnc(-c3sccc3C)s2)cc(OC)c1OC | 6 | 4 | 9 | 98* | 0 | -5
CC(=O)/C=C\c1ccccc1OC(=O)c1cc2ccccc2oc1=O | -9 | -18 | 12 | 16 | -1 | 9
